# Measured values published in PubChem BioAssay AID2284388 (EPA ToxCast).
# Inconclusive results are not listed. Active and inactive are the calls of the source. The calls were made as follows: active = hit-call score of the fitted dose curve at least 0.9, where 1 is the maximum; inconclusive = response in the unintended direction; inactive = score below 0.9.
# Molecular target: human Retinoid X Receptor beta (RXRb) Agonism, RXRB (gene 6257) (UniProt P28702)
# Assay: ERF_TW_NR_COA_hRXRB: Eurofins (ERF) Nuclear Receptor (NR) Functional Coactivator Assay for human Retinoid X Receptor beta (RXRb) Agonism
# Procedure: ERF_TW_NR_COA_hRXRB is a biochemical, single-readout assay that uses extracted gene-proteins in a cell-free assay. Measurements were taken 0.5 hours after chemical dosing in a 96-well plate. See RXRbeta Human Retinoid X NHR Functional Agonist Coactivator Assay, Panlabs.ERF_TW_NR_COA_hRXRB is an assay component calculated from the ERF_TW_NR_COA_hRXRB assay. It is designed to measure FRET using a type of binding reporter as detected by fluorescence intensity of fluorobexarotene with fluorimetry technology.Data from the assay component ERF_TW_NR_COA_hRXRB was analyzed at the assay endpoint, ERF_TW_NR_COA_hRXRB, in the positive analysis fitting direction relative to DMSO as the negative control and baseline of activity. Using a type of binding reporter, gain-of-signal activity can be used to understand changes in binding as they relate to gene RXRB. To generalize the intended target to other relatable targets, this assay endpoint is annotated to the nuclear receptor intended target family, where the subfamily is non-steroidal.
# Test compound and/or vehicle is incubated with the 2 nM retinoid X receptor beta (RXRbeta)-LBD and coactivator peptide for 30 minutes at RT. Determination of the amount of complex formed is read spectrofluorimetrically (excitation: 337 nm, emission: 520/490 nm). Test compound-induced increase fluorescence by 50 percent or more (>/=50%) relative to the 10 uM fluorobexarotene response indicates possible RXRbeta receptor agonist activity.
# Chain of human Retinoid X Receptor beta (RXRb) Agonism, RXRB (gene 6257) (P28702 whole entry, looked up): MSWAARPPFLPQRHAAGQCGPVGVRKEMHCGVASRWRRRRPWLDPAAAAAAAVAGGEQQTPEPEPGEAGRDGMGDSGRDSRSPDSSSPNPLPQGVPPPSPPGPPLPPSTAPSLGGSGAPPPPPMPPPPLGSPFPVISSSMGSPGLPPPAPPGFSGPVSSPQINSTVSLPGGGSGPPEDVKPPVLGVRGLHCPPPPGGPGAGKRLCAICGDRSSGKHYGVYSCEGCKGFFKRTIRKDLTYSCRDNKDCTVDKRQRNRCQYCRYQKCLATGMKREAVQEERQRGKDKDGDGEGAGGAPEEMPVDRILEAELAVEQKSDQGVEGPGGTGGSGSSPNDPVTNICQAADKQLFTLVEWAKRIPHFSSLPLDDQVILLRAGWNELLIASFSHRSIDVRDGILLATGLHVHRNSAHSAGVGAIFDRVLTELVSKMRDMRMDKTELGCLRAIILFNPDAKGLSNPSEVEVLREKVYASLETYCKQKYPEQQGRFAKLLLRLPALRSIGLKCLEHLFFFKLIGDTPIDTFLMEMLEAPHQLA
Compound,outcome,AC50
O=C(O)C(F)(F)C(F)(F)C(F)(F)OC(F)(C(F)(F)F)C(F)(F)F,inactive,
C/C(=C\c1ccc(C(=O)O)cc1)c1ccc2c(c1)C(C)(C)CCC2(C)C,inactive,
CN(c1nccc(=O)[nH]1)C1CCN(c2nc3ccccc3n2Cc2ccc(F)cc2)CC1,inactive,
ClC1=C(Cl)[C@]2(Cl)[C@@H]3[C@H]4C[C@H]([C@@H]5O[C@H]45)[C@@H]3[C@@]1(Cl)C2(Cl)Cl,inactive,
O=C(O)C(F)(F)C(F)(F)C(F)(F)C(F)(F)C(F)(F)C(F)(F)C(F)(F)C(F)(F)Cl,inactive,
O=S(=O)(O)C(F)(F)C(F)(F)C(F)(F)C(F)(F)C(F)(F)C(F)(F)C(F)(F)C(F)(F)F,inactive,
CC(=O)c1cc(C(C)(C)C)cc2c1CCC2(C)C,,14.5 µM (active)
Cc1ccc2cc3c(ccc4ccccc43)c3c2c1CC3,inactive,
ClC1=C(Cl)[C@]2(Cl)[C@@H]3[C@@H]4C[C@@H]([C@H]5O[C@@H]45)[C@@H]3[C@@]1(Cl)C2(Cl)Cl,inactive,
CC1(C)CCC(C)(C)c2cc(C(=O)Nc3ccc(C(=O)O)cc3)ccc21,inactive,
CCCc1c(OCCCOc2ccc(OCC(=O)O)cc2)ccc(C(C)=O)c1O,inactive,
O=C(O)C(F)(F)OC(F)(F)C(F)(F)OC(F)(F)C(F)(F)OC(F)(F)C(F)(F)C(F)(F)C(F)(F)F,inactive,
OCCCC(F)(F)C(F)(F)C(F)(F)C(F)(F)C(F)(F)C(F)(F)C(F)(F)F,inactive,
